Test results: ChEMBL document CHEMBL2218924, “A broad activity screen in support of a chemogenomic map for kinase signalling research and drug discovery” (Biochem J, 2013)

How the values were obtained:
[1] = biological target: T1, Serine/threonine-protein kinase 3 (Homo sapiens) (UniProt Q13188); conditions: at 1 µM
T1 sequence (whole entry): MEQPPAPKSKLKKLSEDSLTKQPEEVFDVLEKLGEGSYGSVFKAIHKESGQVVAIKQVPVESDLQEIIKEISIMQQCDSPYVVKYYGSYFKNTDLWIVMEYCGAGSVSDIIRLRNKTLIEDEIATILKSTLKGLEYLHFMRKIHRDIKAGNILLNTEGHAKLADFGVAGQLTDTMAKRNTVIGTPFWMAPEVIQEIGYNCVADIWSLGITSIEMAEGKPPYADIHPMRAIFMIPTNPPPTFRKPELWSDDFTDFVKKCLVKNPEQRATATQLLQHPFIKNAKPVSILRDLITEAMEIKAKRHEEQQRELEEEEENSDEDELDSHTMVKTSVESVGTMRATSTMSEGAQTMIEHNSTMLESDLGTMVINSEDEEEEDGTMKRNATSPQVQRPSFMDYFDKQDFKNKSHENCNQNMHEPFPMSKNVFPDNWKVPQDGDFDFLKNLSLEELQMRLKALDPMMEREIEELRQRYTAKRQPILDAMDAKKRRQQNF

[2] = biological target: T1, Serine/threonine-protein kinase 3 (Homo sapiens); conditions: at 10 µM
[3] = biological target: Serine/threonine-protein kinase 24 (Homo sapiens) (UniProt Q9Y6E0); conditions: at 1 µM
[4] = biological target: Serine/threonine-protein kinase 24 (Homo sapiens) (UniProt Q9Y6E0); conditions: at 10 µM
[5] = biological target: T2, Tyrosine-protein kinase Mer (Homo sapiens) (UniProt Q12866); conditions: at 1 µM
T2 sequence (whole entry): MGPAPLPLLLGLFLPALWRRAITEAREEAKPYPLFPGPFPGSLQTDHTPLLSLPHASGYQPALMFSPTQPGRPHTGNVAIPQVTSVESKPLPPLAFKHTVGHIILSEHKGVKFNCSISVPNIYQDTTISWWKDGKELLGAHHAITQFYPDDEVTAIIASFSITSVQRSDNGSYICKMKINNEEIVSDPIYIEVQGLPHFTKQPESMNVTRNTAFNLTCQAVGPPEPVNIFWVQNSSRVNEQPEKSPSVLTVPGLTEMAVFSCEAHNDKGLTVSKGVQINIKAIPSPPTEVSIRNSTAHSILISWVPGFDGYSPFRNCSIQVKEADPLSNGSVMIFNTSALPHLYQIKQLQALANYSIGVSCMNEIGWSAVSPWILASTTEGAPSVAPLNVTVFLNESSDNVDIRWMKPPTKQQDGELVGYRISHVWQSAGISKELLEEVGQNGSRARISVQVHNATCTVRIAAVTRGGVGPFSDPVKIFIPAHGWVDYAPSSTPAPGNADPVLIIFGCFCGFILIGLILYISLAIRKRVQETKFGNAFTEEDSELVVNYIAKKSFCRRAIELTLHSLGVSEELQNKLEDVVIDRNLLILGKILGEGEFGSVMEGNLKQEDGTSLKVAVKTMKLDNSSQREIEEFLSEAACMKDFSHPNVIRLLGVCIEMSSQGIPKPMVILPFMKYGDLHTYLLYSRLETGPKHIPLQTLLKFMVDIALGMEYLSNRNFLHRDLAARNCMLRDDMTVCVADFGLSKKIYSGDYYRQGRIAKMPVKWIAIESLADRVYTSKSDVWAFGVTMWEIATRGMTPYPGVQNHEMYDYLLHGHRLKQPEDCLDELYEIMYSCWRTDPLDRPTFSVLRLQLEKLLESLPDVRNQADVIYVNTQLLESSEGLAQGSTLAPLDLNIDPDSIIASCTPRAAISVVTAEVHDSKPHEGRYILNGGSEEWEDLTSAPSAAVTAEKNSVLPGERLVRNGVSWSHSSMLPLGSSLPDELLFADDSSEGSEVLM

[6] = biological target: T2, Tyrosine-protein kinase Mer (Homo sapiens); conditions: at 10 µM
[7] = biological target: Hepatocyte growth factor receptor (Homo sapiens) (UniProt P08581); conditions: at 1 µM
[8] = biological target: Hepatocyte growth factor receptor (Homo sapiens) (UniProt P08581); conditions: at 10 µM
[9] = biological target: MAP kinase-interacting serine/threonine-protein kinase 2 (Homo sapiens) (UniProt Q9HBH9); conditions: at 1 µM
[10] = biological target: MAP kinase-interacting serine/threonine-protein kinase 2 (Homo sapiens) (UniProt Q9HBH9); conditions: at 10 µM
[11] = biological target: T3, Muscle, skeletal receptor tyrosine-protein kinase (Homo sapiens) (UniProt O15146); conditions: at 1 µM
T3 sequence (whole entry): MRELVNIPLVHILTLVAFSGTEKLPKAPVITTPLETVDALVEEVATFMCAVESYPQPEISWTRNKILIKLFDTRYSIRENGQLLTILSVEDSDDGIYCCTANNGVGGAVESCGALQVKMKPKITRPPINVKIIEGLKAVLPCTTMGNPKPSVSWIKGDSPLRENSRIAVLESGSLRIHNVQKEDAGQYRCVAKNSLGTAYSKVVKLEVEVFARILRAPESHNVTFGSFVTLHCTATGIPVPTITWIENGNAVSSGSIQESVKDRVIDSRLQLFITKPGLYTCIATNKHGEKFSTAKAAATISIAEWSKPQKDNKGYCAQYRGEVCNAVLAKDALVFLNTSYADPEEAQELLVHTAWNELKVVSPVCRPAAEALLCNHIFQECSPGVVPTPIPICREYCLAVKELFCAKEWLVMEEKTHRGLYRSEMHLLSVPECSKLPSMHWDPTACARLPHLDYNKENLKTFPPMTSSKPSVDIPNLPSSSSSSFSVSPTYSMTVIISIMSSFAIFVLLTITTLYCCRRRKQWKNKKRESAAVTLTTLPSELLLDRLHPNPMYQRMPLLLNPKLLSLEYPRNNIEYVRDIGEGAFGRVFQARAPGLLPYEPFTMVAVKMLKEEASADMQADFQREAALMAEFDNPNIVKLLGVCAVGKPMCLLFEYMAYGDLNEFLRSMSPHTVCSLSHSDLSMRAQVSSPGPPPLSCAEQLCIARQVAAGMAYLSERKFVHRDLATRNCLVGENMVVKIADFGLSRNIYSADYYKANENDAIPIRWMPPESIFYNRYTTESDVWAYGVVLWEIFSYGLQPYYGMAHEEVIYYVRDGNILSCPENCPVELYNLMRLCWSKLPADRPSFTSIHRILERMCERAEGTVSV

[12] = biological target: T3, Muscle, skeletal receptor tyrosine-protein kinase (Homo sapiens); conditions: at 10 µM
[13] = biological target: T4, Serine/threonine-protein kinase Nek11 (Homo sapiens) (UniProt Q8NG66); conditions: at 1 µM
T4 sequence (whole entry): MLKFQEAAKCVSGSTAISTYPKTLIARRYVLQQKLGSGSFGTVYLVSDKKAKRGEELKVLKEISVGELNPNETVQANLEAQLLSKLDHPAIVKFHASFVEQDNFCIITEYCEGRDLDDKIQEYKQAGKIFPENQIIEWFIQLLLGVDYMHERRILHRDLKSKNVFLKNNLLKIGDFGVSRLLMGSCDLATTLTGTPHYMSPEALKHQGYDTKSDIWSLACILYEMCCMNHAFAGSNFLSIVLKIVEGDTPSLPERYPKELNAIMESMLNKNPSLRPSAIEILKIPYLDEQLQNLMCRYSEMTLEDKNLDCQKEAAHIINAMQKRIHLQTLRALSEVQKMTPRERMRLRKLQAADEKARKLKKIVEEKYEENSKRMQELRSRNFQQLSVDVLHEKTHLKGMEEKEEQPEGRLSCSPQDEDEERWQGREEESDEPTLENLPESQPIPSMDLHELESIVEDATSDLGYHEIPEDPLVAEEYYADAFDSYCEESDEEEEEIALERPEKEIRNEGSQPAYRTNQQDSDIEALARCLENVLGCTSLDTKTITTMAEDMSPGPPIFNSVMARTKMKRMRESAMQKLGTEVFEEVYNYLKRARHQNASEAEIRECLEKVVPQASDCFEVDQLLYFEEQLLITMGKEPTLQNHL

[14] = biological target: T4, Serine/threonine-protein kinase Nek11 (Homo sapiens); conditions: at 10 µM
[15] = biological target: T5, Serine/threonine-protein kinase Nek2 (Homo sapiens) (UniProt P51955); conditions: at 1 µM
T5 sequence (whole entry): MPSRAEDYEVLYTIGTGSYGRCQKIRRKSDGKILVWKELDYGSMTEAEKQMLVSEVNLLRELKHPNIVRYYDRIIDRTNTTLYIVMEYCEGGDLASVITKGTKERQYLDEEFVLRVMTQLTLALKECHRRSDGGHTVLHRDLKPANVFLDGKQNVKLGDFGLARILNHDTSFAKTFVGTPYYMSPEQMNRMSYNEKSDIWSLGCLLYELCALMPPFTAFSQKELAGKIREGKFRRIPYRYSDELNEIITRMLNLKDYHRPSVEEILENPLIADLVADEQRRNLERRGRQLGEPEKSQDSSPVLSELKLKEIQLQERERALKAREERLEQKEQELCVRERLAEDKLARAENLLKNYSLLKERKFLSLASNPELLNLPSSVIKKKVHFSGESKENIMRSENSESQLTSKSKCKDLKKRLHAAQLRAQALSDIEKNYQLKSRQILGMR

[16] = biological target: T5, Serine/threonine-protein kinase Nek2 (Homo sapiens); conditions: at 10 µM
[17] = biological target: T6, Serine/threonine-protein kinase Nek3 (Homo sapiens) (UniProt P51956); conditions: at 1 µM
T6 sequence (whole entry): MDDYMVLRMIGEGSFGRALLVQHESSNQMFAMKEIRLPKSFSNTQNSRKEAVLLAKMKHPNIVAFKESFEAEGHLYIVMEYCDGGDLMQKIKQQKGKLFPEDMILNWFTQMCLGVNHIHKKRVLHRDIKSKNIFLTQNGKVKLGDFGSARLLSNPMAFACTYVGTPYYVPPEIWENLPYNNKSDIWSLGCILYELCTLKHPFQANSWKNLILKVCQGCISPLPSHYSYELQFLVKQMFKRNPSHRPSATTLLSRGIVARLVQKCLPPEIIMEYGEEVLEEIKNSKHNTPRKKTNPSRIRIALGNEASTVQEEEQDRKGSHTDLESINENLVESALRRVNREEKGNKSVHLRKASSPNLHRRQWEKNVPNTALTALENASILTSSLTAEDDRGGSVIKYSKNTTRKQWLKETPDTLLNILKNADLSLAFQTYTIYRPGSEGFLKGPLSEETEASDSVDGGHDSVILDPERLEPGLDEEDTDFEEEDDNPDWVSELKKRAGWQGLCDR

[18] = biological target: T6, Serine/threonine-protein kinase Nek3 (Homo sapiens); conditions: at 10 µM
[19] = biological target: Serine/threonine-protein kinase tousled-like 2 (Homo sapiens) (UniProt Q86UE8); conditions: at 1 µM
[20] = biological target: Serine/threonine-protein kinase tousled-like 2 (Homo sapiens) (UniProt Q86UE8); conditions: at 10 µM

Hepatocyte growth factor receptor (Homo sapiens), sequence (P08581 whole entry): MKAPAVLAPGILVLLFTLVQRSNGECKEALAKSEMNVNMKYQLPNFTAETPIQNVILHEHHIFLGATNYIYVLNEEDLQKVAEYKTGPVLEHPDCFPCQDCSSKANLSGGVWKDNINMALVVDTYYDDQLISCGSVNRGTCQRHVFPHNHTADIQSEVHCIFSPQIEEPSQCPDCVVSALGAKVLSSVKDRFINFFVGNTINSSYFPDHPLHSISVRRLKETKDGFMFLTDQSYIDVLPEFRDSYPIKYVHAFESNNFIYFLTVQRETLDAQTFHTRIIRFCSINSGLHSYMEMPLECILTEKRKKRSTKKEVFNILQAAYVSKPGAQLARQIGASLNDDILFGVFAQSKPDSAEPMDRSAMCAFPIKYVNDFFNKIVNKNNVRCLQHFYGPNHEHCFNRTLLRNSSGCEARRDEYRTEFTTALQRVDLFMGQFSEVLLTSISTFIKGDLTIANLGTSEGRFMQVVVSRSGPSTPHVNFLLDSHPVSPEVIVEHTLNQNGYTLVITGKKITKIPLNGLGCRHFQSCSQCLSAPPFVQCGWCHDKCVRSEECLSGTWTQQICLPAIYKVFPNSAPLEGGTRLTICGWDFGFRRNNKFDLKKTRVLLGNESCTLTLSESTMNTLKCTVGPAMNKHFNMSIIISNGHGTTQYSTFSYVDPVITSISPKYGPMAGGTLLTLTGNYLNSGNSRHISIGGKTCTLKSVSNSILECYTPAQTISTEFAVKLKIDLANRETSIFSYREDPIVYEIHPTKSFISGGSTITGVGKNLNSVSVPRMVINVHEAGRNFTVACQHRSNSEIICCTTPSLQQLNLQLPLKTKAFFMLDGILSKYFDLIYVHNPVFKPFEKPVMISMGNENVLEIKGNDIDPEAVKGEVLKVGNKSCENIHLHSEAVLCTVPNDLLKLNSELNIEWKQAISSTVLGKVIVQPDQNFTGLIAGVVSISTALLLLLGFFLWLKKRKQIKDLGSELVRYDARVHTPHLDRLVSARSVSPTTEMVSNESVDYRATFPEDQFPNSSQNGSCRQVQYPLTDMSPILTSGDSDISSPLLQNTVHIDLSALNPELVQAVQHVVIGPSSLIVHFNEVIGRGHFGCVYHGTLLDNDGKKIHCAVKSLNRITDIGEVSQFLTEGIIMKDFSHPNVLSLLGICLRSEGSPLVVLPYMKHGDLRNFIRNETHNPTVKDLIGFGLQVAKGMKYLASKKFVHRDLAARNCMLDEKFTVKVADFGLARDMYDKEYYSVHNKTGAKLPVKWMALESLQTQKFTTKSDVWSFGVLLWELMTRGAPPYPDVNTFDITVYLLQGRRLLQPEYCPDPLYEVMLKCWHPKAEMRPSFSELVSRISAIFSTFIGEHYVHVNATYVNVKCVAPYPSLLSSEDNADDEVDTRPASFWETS
Serine/threonine-protein kinase tousled-like 2 (Homo sapiens), sequence (Q86UE8 whole entry, looked up): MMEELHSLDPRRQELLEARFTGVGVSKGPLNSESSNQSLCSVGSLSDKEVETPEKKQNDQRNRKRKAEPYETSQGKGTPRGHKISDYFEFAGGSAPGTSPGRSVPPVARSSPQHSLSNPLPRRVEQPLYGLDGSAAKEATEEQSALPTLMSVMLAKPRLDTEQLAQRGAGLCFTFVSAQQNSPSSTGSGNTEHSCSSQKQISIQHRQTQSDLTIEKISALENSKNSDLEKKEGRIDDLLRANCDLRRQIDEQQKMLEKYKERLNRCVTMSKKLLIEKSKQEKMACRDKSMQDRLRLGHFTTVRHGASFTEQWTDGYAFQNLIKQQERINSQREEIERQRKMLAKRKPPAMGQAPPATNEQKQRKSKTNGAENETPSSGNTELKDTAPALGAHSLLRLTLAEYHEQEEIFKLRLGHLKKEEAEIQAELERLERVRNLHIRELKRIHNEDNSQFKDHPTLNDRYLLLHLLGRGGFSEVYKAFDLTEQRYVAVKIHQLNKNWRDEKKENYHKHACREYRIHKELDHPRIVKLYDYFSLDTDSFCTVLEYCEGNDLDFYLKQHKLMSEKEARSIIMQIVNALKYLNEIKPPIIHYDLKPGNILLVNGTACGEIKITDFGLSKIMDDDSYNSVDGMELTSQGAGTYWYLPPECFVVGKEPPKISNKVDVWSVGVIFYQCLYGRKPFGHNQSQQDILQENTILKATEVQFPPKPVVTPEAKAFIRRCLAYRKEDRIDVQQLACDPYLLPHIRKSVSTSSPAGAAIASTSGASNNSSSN
Serine/threonine-protein kinase 24 (Homo sapiens), sequence (Q9Y6E0 whole entry, looked up): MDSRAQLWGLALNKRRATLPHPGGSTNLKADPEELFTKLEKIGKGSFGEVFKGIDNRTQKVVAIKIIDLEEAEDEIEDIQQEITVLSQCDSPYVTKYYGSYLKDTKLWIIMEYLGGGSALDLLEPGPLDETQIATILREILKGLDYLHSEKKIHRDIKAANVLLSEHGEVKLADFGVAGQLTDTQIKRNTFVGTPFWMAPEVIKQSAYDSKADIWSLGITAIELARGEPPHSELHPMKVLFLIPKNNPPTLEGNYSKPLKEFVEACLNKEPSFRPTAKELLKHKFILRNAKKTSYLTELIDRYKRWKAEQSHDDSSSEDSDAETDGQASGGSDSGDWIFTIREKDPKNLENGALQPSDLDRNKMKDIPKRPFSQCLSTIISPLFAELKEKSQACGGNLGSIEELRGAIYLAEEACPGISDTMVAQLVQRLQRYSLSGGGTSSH
MAP kinase-interacting serine/threonine-protein kinase 2 (Homo sapiens), sequence (Q9HBH9 whole entry, looked up): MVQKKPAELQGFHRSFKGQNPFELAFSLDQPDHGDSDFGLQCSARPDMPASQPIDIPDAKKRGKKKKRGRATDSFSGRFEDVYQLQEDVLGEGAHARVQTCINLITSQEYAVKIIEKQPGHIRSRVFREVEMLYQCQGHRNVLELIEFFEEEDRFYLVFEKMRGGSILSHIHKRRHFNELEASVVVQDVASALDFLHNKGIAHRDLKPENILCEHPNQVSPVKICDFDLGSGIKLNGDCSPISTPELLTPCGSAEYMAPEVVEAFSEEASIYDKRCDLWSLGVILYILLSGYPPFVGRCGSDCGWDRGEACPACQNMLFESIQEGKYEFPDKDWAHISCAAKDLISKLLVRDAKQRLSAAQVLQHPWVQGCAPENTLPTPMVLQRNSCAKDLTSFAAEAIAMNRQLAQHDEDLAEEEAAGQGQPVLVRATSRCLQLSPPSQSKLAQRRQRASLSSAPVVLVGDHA

Row | SMILES | residual activity [1] | residual activity [2] | residual activity [3] | residual activity [4] | residual activity [5] | residual activity [6] | residual activity [7] | residual activity [8] | residual activity [9] | residual activity [10] | residual activity [11] | residual activity [12] | residual activity [13] | residual activity [14] | residual activity [15] | residual activity [16] | residual activity [17] | residual activity [18] | residual activity [19] | residual activity [20]
1 | COc1cccc(-c2cc(=O)c3ccccc3o2)c1N | 97% | 98% | 91% | 89% | 96% | 101% | 117% | 116% | 107% | 113% | 104% | 97% | 64% | 78% | 98% | 102% | 93% | 101% | 98% | 101%
2 | O=C1NC(=O)c2c1c1c3ccccc3[nH]c1c1[nH]c3cc(Br)ccc3c21 | 89% | 62% | 92% | 80% | 87% | 68% | 120% | 116% | 48% | 41% | 104% | 90% | 62% | 73% | 91% | 88% | 85% | 92% | 85% | 86%
3 | O=[N+]([O-])c1ccc(-c2nc(-c3ccc(F)cc3)c(-c3ccncc3)[nH]2)cc1 | 110% | 99% | 83% | 82% | 101% | 107% | 128% | 98% | 109% | 106% | 102% | 92% | 57% | 75% | 99% | 100% | 90% | 92% | 107% | 101%
4 | Oc1c2ccccc2c2c3c(cccc13)N=N2 | 16% | 10% | 57% | 21% | 22% | 9% | 87% | 75% | 43% | 10% | 60% | 24% | 50% | 47% | 86% | 81% | 70% | 79% | 71% | 38%
5 | CCN(CC)CCCCN1c2ccccc2Oc2ccc(Cl)cc21 | 118% | 112% | 85% | 99% | 110% | 62% | 128% | 108% | 107% | 84% | 129% | 97% | 80% | 113% | 85% | 112% | 110% | 111% | 111% | 91%
6 | O=C1NC(=O)/C(=C\c2ccc3nccnc3c2)S1 | 96% | 100% | 57% | 55% | 111% | 60% | 98% | 94% | 76% | 28% | 90% | 75% | 43% | 35% | 88% | 86% | 109% | 81% | 103% | 91%
7 | Oc1ccc(Nc2nc(-c3ccc(Cl)cc3)cs2)cc1 | 101% | 76% | 94% | 102% | 100% | 90% | 138% | 110% | 96% | 80% | 112% | 91% | 72% | 40% | 116% | 97% | 106% | 111% | 104% | 103%
